Test results taken from PubChem BioAssay AID1159580 (chemical genetic matrix, 2015).
The whole screen tested about 5,500 compounds, of which about 2,000 (36%) were called active. Not shown: some 18% with an inconclusive outcome. Cut-off read from the data, not from the text of the source: active = normalized growth mostly below about 0.91 (no sharp cut-off); inconclusive = no clear call, values can overlap the other calls; inactive = mostly above about 0.92. The list shows a part of the results.

Test: chemical genetic growth profiling, strain panel (AID 1159580);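 note: tested at 20 µM; growth read once vehicle control cultures reached saturation at 30 °C; 1 = growth at the plate median or of vehicle wells; lower values mean less growth of the strain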
Settings: growth OD

Measured: normalized growth

Cn1c(=O)[nH]c2nc[nH]c2c1=O
inactive: S. cerevisiae deletion strains, locus YAL021C, strain ccr4, hits give low values 0.98 | S. cerevisiae deletion strains, locus YAL026C, strain drs2, hits give low values 1.01 | S. cerevisiae deletion strains, locus YAL030W, strain snc1, hits give low values 1 | S. cerevisiae deletion strains, locus YBL061C, strain skt5, hits give low values 0.992 | S. cerevisiae deletion strains, locus YBR009C, strain hhf1, hits give low values 0.992 | S. cerevisiae deletion strains, locus YBR021W, strain FUR4, hits give low values 1.01 | S. cerevisiae deletion strains, locus YBR023C, strain chs3, hits give low values 0.993 | S. cerevisiae deletion strains, locus YBR171W, strain sec66, hits give low values 0.972 | S. cerevisiae deletion strains, locus YBR229C, strain ROT2, hits give low values 0.995 | S. cerevisiae deletion strains, locus YBR231C, strain swc5, hits give low values 0.989 | S. cerevisiae deletion strains, locus YBR279W, strain paf1, hits give low values 1 | S. cerevisiae deletion strains, locus YCL011C, strain gbp2, hits give low values 0.996 | S. cerevisiae deletion strains, locus YCL016C, strain dcc1, hits give low values 0.994 | S. cerevisiae deletion strains, locus YCL029C, strain bik1, hits give low values 0.992 | S. cerevisiae deletion strains, locus YCL061C, strain MRC1, hits give low values 0.999 | S. cerevisiae deletion strains, locus YCL069W, strain vba3, hits give low values 0.993 | S. cerevisiae deletion strains, locus YCR088W, strain abp1, hits give low values 1.01 | S. cerevisiae deletion strains, locus YDL005C, strain med2, hits give low values 0.993 | S. cerevisiae deletion strains, locus YDL035C, strain GPR1, hits give low values 1.01 | S. cerevisiae deletion strains, locus YDL040C, strain nat1, hits give low values 0.987 | S. cerevisiae deletion strains, locus YDL074C, strain BRE1, hits give low values 1.04 | S. cerevisiae deletion strains, locus YDL101C, strain DUN1, hits give low values 1.01 | S. cerevisiae deletion strains, locus YDL134C, strain PPH21, hits give low values 1 | S. cerevisiae deletion strains, locus YDL185W, strain tfp1, hits give low values 1.01 | S. cerevisiae deletion strains, locus YDL192W, strain arf1, hits give low values 0.985 | S. cerevisiae deletion strains, locus YDR001C, strain nth1, hits give low values 1 | S. cerevisiae deletion strains, locus YDR069C, strain doa4, hits give low values 1 | S. cerevisiae deletion strains, locus YDR101C, strain arx1, hits give low values 0.995 | S. cerevisiae deletion strains, locus YDR137W, strain rgp1, hits give low values 0.976 | S. cerevisiae deletion strains, locus YDR159W, strain sac3, hits give low values 1.01 | S. cerevisiae deletion strains, locus YDR162C, strain NBP2, hits give low values 1.03 | S. cerevisiae deletion strains, locus YDR195W, strain ref2 0.966 | S. cerevisiae deletion strains, locus YDR297W, strain sur2, hits give low values 1 | S. cerevisiae deletion strains, locus YDR318W, strain mcm21, hits give low values 0.994 | S. cerevisiae deletion strains, locus YDR334W, strain swr1, hits give low values 0.998 | S. cerevisiae deletion strains, locus YDR335W, strain msn5, hits give low values 0.987 | S. cerevisiae deletion strains, locus YDR388W, hits give low values 0.994 | S. cerevisiae deletion strains, locus YDR392W, strain spt3, hits give low values 0.972 | S. cerevisiae deletion strains, locus YDR502C, strain sam2, hits give low values 0.997 | S. cerevisiae deletion strains, locus YEL003W, strain gim4, hits give low values 1.01 | S. cerevisiae deletion strains, locus YEL037C, strain rad23, hits give low values 0.992 | S. cerevisiae deletion strains, locus YEL061C, strain CIN8 (second series), hits give low values 0.995 | S. cerevisiae deletion strains, locus YEL061C, strain CIN8, hits give low values 1 | S. cerevisiae deletion strains, locus YER015W, strain faa2, hits give low values 1.01 | S. cerevisiae deletion strains, locus YER016W, strain bim1, hits give low values 0.993 | S. cerevisiae deletion strains, locus YER110C, hits give low values 1 | S. cerevisiae deletion strains, locus YER111C, strain swi4, hits give low values 0.99 | S. cerevisiae deletion strains, locus YER155C, strain BEM2 (second series), hits give low values 0.992 | S. cerevisiae deletion strains, locus YER155C, strain BEM2, hits give low values 1.01 | S. cerevisiae deletion strains, locus YER167W, strain BCK2, hits give low values 0.997 | S. cerevisiae deletion strains, locus YFR010W, strain ubp6, hits give low values 1.01 | S. cerevisiae deletion strains, locus YGL078C, strain dbp3, hits give low values 1.01 | S. cerevisiae deletion strains, locus YGL086W, strain mad1, hits give low values 1.01 | S. cerevisiae deletion strains, locus YGL167C, strain pmr1, hits give low values 1 | S. cerevisiae deletion strains, locus YGL173C, strain kem1, hits give low values 1.02 | S. cerevisiae deletion strains, locus YGL227W, strain vid30, hits give low values 1 | S. cerevisiae deletion strains, locus YGL240W, strain doc1, hits give low values 1.01 | S. cerevisiae deletion strains, locus YGL248W, strain PDE1, hits give low values 0.996 | S. cerevisiae deletion strains, locus YGL253W, strain hxk2, hits give low values 1 | S. cerevisiae deletion strains, locus YGR078C, strain PAC10, hits give low values 1.01 | S. cerevisiae deletion strains, locus YGR135W, strain pre9, hits give low values 1.01 | S. cerevisiae deletion strains, locus YGR252W, strain gcn5, hits give low values 1.01 | S. cerevisiae deletion strains, locus YHR013C, strain ard1, hits give low values 0.989 | S. cerevisiae deletion strains, locus YHR027C, strain rpn1, hits give low values 1.02 | S. cerevisiae deletion strains, locus YHR030C, strain SLT2, hits give low values 1.02 | S. cerevisiae deletion strains, locus YHR079C, strain IRE1 (second series), hits give low values 1 | S. cerevisiae deletion strains, locus YHR094C, strain hxt1, hits give low values 0.993 | S. cerevisiae deletion strains, locus YHR129C, strain ARP1, hits give low values 1 | S. cerevisiae deletion strains, locus YHR142W, strain chs7, hits give low values 0.997 | S. cerevisiae deletion strains, locus YHR200W, strain rpn10, hits give low values 0.983 | S. cerevisiae deletion strains, locus YIL066C, strain RNR3, hits give low values 1.01 | S. cerevisiae deletion strains, locus YIL073C, strain SPO22, hits give low values 1.03 | S. cerevisiae deletion strains, locus YIL125W, strain kgd1, hits give low values 1 | S. cerevisiae deletion strains, locus YIR030C, strain dcg1, hits give low values 0.995 | S. cerevisiae deletion strains, locus YJL092W, strain hpr5, hits give low values 1 | S. cerevisiae deletion strains, locus YJL095W, strain BCK1 (second series), hits give low values 0.997 | S. cerevisiae deletion strains, locus YJL095W, strain BCK1, hits give low values 1.03 | S. cerevisiae deletion strains, locus YJL115W, strain asf1, hits give low values 1.01 | S. cerevisiae deletion strains, locus YJL129C, strain trk1, hits give low values 1.01 | S. cerevisiae deletion strains, locus YJL134W, strain LCB3, hits give low values 1.01 | S. cerevisiae deletion strains, locus YJL154C, strain vps35, hits give low values 0.997 | S. cerevisiae deletion strains, locus YJL164C, strain tpk1, hits give low values 0.981 | S. cerevisiae deletion strains, locus YJL166W, strain qcr8, hits give low values 0.995 | S. cerevisiae deletion strains, locus YJL168C, strain set2, hits give low values 0.994 | S. cerevisiae deletion strains, locus YJL187C, strain SWE1 (second series), hits give low values 1.01 | S. cerevisiae deletion strains, locus YJL187C, strain SWE1, hits give low values 1 | S. cerevisiae deletion strains, locus YJR043C, strain POL32, hits give low values 1.03 | S. cerevisiae deletion strains, locus YJR075W, strain HOC1, hits give low values 1.01 | S. cerevisiae deletion strains, locus YKL068W, hits give low values 1 | S. cerevisiae deletion strains, locus YKL085W, strain MDH1 (second series), hits give low values 1.02 | S. cerevisiae deletion strains, locus YKL085W, strain MDH1, hits give low values 1.02 | S. cerevisiae deletion strains, locus YKL160W, strain elf1, hits give low values 0.978 | S. cerevisiae deletion strains, locus YKL190W, strain CNB1, hits give low values 1.02 | S. cerevisiae deletion strains, locus YKR001C, strain vps1, hits give low values 1.01 | S. cerevisiae deletion strains, locus YKR026C, strain gcn3, hits give low values 0.999 | S. cerevisiae deletion strains, locus YKR091W, strain srl3, hits give low values 0.997 | S. cerevisiae deletion strains, locus YLL001W, strain dnm1, hits give low values 0.977 | S. cerevisiae deletion strains, locus YLL026W, hits give low values 1 | S. cerevisiae deletion strains, locus YLL041C, strain sdh2, hits give low values 0.999 | S. cerevisiae deletion strains, locus YLR027C, strain aat2, hits give low values 0.991 | S. cerevisiae deletion strains, locus YLR039C, strain RIC1, hits give low values 1.03 | S. cerevisiae deletion strains, locus YLR058C, strain SHM2, hits give low values 1.01 | S. cerevisiae deletion strains, locus YLR102C, strain apc9, hits give low values 1.01 | S. cerevisiae deletion strains, locus YLR221C, strain rsa3, hits give low values 1.01 | S. cerevisiae deletion strains, locus YLR258W, strain gsy2, hits give low values 1.01 | S. cerevisiae deletion strains, locus YLR262C, strain YPT6 (second series), hits give low values 0.979 | S. cerevisiae deletion strains, locus YLR262C, strain YPT6, hits give low values 1.04 | S. cerevisiae deletion strains, locus YLR268W, strain sec22, hits give low values 1.01 | S. cerevisiae deletion strains, locus YLR320W, strain mms22, hits give low values 1 | S. cerevisiae deletion strains, locus YLR330W, strain CHS5, hits give low values 1 | S. cerevisiae deletion strains, locus YLR342W, strain FKS1 (second series), hits give low values 1.01 | S. cerevisiae deletion strains, locus YLR342W, strain FKS1, hits give low values 1 | S. cerevisiae deletion strains, locus YLR357W, strain rsc2, hits give low values 0.977 | S. cerevisiae deletion strains, locus YLR370C, strain arc18, hits give low values 0.999 | S. cerevisiae deletion strains, locus YLR371W, strain rom2, hits give low values 1 | S. cerevisiae deletion strains, locus YLR384C, strain iki3, hits give low values 1 | S. cerevisiae deletion strains, locus YLR418C, strain cdc73, hits give low values 1.01 | S. cerevisiae deletion strains, locus YML016C, strain PPZ1, hits give low values 1 | S. cerevisiae deletion strains, locus YML032C, strain rad52, hits give low values 0.991 | S. cerevisiae deletion strains, locus YML120C, strain ndi1, hits give low values 1 | S. cerevisiae deletion strains, locus YML124C, strain tub3, hits give low values 0.996 | S. cerevisiae deletion strains, locus YMR058W, strain fet3, hits give low values 1.01 | S. cerevisiae deletion strains, locus YMR078C, strain ctf18, hits give low values 0.996 | S. cerevisiae deletion strains, locus YMR125W, strain sto1, hits give low values 0.998 | S. cerevisiae deletion strains, locus YMR129W, hits give low values 1 | S. cerevisiae deletion strains, locus YMR205C, strain PFK2, hits give low values 0.998 | S. cerevisiae deletion strains, locus YMR223W, strain ubp8, hits give low values 0.991 | S. cerevisiae deletion strains, locus YMR231W, strain pep5, hits give low values 0.967 | S. cerevisiae deletion strains, locus YMR307W, strain GAS1, hits give low values 1.05 | S. cerevisiae deletion strains, locus YNL067W, strain RPL9B, hits give low values 1.02 | S. cerevisiae deletion strains, locus YNL071W, strain lat1, hits give low values 1 | S. cerevisiae deletion strains, locus YNL153C, strain GIM3, hits give low values 0.998 | S. cerevisiae deletion strains, locus YNL209W, strain ssb2, hits give low values 0.998 | S. cerevisiae deletion strains, locus YNL233W, strain BNI4, hits give low values 1.01 | S. cerevisiae deletion strains, locus YNL248C, strain rpa49, hits give low values 1.01 | S. cerevisiae deletion strains, locus YNL250W, strain rad50, hits give low values 0.994 | S. cerevisiae deletion strains, locus YNL271C, strain bni1, hits give low values 1 | S. cerevisiae deletion strains, locus YNL298W, strain CLA4, hits give low values 0.999 | S. cerevisiae deletion strains, locus YNL307C, strain MCK1, hits give low values 1 | S. cerevisiae deletion strains, locus YNL322C, strain KRE1 (second series), hits give low values 1.01 | S. cerevisiae deletion strains, locus YNL322C, strain KRE1, hits give low values 1.01 | S. cerevisiae deletion strains, locus YNR049C, strain mso1, hits give low values 1.02 | S. cerevisiae deletion strains, locus YNR052C, strain pop2, hits give low values 0.996 | S. cerevisiae deletion strains, locus YOL012C, strain htz1 0.704 | S. cerevisiae deletion strains, locus YOL147C, strain pex11, hits give low values 1.01 | S. cerevisiae deletion strains, locus YOR001W, strain rrp6, hits give low values 1.02 | S. cerevisiae deletion strains, locus YOR061W, strain CKA2, hits give low values 1.01 | S. cerevisiae deletion strains, locus YOR069W, strain VPS5, hits give low values 1.01 | S. cerevisiae deletion strains, locus YOR070C, strain gyp1, hits give low values 1 | S. cerevisiae deletion strains, locus YOR080W, strain dia2, hits give low values 1.01 | S. cerevisiae deletion strains, locus YOR083W, strain WHI5, hits give low values 0.975 | S. cerevisiae deletion strains, locus YOR106W, strain vam3, hits give low values 1 | S. cerevisiae deletion strains, locus YOR136W, strain idh2, hits give low values 0.998 | S. cerevisiae deletion strains, locus YOR144C, strain elg1, hits give low values 0.996 | S. cerevisiae deletion strains, locus YOR184W, strain ser1, hits give low values 1.02 | S. cerevisiae deletion strains, locus YOR265W, strain rbl2, hits give low values 0.994 | S. cerevisiae deletion strains, locus YOR270C, strain vph1, hits give low values 1 | S. cerevisiae deletion strains, locus YOR290C, strain snf2, hits give low values 0.961 | S. cerevisiae deletion strains, locus YOR316C, strain cot1, hits give low values 0.992 | S. cerevisiae deletion strains, locus YPL051W, strain arl3, hits give low values 0.97 | S. cerevisiae deletion strains, locus YPL078C, strain atp4, hits give low values 0.97 | S. cerevisiae deletion strains, locus YPL106C, strain sse1, hits give low values 0.994 | S. cerevisiae deletion strains, locus YPL240C, strain hsp82, hits give low values 0.999 | S. cerevisiae deletion strains, locus YPL241C, strain CIN2, hits give low values 1.01 | S. cerevisiae deletion strains, locus YPR119W, strain clb2, hits give low values 0.995 | S. cerevisiae deletion strains, locus YPR141C, strain kar3, hits give low values 0.997 | S. cerevisiae deletion strains, locus YPR163C, strain tif3, hits give low values 0.988 | S. cerevisiae deletion strains, locus YPR167C, strain met16, hits give low values 0.997 | S. cerevisiae deletion strains, strain wtn01, hits give low values 1.02 | S. cerevisiae strains, strain wild type, hits give low values 1.01
